Measured values published in publication PMC7862700, “An all-to-all approach to the identification of sequence-specific readers for epigenetic DNA modifications on cytosine”.

Key:
Assay in all cases: DAPPL (digital affinity profiling via proximity ligation, sequencing); 10 mM Tris-HCl pH 7.5, 50 mM NaCl, 1 mM DTT, 4% glycerol, room temperature, 30 min; GST-TFs on glutathione beads, 16-mer random dsDNA library, 0.1% formaldehyde crosslink after washing; high values mean tight binding
[1] = target: T1, FLI1 (Homo sapiens, UniProt Q01543 1-452); details: protein: recombinant; tags: N-terminal GST; dsDNA, one strand shown
T1 sequence: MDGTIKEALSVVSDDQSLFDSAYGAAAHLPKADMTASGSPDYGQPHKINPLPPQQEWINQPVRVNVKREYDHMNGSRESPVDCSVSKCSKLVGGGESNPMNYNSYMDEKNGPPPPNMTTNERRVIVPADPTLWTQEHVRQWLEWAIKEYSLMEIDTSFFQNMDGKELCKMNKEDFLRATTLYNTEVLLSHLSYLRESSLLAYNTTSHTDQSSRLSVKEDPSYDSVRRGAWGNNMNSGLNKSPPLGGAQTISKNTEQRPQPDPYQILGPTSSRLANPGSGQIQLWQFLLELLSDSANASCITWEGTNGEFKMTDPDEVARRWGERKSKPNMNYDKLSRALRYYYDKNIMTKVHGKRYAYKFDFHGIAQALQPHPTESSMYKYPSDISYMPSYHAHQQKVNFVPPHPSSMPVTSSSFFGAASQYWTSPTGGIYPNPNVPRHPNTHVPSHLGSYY
How it was run: (§1)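 Human transcription factors were made in yeast as GST fusions, captured on glutathione beads and barcoded with DNA. With a tag-only sample included, the pool was incubated with 200 nmole of a random double-stranded 16-mer DNA library in Tris/NaCl/DTT/glycerol buffer at room temperature for 30 min, then crosslinked with 0.1% formaldehyde after washing, ligated by proximity, amplified and sequenced. For binding signal, each hexamer's read frequency for a factor is divided by its frequency for the tag-only sample.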

[2] = target: T2, ELK1 (Homo sapiens, UniProt P19419 1-428); details: protein: recombinant; tags: N-terminal GST; dsDNA, one strand shown
T2 sequence: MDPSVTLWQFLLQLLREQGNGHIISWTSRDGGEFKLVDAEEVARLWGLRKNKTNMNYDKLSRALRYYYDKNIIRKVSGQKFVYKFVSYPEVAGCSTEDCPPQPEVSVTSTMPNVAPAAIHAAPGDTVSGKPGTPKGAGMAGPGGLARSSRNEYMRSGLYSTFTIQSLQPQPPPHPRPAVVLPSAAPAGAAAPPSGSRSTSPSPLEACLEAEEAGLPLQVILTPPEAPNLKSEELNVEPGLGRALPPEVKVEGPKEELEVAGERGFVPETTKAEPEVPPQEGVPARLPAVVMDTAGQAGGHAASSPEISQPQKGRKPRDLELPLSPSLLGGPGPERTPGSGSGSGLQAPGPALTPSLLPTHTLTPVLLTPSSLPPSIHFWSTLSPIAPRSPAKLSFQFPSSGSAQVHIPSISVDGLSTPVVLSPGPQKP
How it was run: as §1

[3] = target: T3, GABPA (Homo sapiens, UniProt Q06546 1-454); details: protein: recombinant; tags: N-terminal GST; dsDNA, one strand shown
T3 sequence: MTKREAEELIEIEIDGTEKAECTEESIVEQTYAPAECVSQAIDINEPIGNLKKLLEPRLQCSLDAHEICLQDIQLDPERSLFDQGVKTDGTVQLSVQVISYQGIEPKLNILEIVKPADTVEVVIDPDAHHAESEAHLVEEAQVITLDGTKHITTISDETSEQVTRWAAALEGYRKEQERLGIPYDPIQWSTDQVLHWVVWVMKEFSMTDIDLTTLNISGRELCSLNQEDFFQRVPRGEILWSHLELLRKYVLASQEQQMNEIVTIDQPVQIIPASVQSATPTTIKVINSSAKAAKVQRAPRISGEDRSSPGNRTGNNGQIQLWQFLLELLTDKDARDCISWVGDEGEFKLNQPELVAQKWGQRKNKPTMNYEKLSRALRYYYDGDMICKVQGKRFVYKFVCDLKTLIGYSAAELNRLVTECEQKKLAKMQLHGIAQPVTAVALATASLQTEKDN
How it was run: as §1

[4] = target: T4, ERG (Homo sapiens, UniProt P11308 1-479); details: protein: recombinant; tags: N-terminal GST; dsDNA, one strand shown
T4 sequence: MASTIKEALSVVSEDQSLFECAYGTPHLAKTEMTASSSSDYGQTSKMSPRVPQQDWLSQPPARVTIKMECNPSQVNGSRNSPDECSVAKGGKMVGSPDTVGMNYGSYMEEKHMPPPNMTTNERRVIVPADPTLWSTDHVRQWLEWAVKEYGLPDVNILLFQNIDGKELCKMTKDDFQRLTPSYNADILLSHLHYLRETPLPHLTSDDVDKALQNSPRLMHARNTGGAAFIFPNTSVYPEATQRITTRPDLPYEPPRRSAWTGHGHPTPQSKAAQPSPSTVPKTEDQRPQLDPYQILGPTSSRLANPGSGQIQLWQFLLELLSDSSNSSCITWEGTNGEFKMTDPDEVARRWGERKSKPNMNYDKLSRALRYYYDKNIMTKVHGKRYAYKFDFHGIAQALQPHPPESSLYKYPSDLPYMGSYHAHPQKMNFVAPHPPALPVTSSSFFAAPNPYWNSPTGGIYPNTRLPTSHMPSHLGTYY
How it was run: as §1

[5] = target: ELF1 (Homo sapiens, UniProt P32519 1-619); details: protein: recombinant; tags: N-terminal GST; dsDNA, one strand shown
How it was run: as §1

[6] = target: T5, EHF (Homo sapiens, UniProt Q9NZC4 1-300); details: protein: recombinant; tags: N-terminal GST; dsDNA, one strand shown
T5 sequence: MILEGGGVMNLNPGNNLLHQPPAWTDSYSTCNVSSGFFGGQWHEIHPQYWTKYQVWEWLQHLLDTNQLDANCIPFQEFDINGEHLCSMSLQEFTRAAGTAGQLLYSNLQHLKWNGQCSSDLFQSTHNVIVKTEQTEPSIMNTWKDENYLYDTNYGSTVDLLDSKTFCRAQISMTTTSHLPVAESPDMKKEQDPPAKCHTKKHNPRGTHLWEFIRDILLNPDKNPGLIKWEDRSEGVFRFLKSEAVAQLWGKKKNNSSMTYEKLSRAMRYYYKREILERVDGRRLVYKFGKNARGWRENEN
How it was run: as §1

[7] = target: SPI1 (Homo sapiens, UniProt P17947 1-270); details: protein: recombinant; tags: N-terminal GST; dsDNA, one strand shown
How it was run: as §1

[8] = target: SPIB (Homo sapiens, UniProt Q01892 1-262); details: protein: recombinant; tags: N-terminal GST; dsDNA, one strand shown
How it was run: as §1

[9] = target: T6, ELK3 (Homo sapiens, UniProt P41970 1-407); details: protein: recombinant; tags: N-terminal GST; dsDNA, one strand shown
T6 sequence: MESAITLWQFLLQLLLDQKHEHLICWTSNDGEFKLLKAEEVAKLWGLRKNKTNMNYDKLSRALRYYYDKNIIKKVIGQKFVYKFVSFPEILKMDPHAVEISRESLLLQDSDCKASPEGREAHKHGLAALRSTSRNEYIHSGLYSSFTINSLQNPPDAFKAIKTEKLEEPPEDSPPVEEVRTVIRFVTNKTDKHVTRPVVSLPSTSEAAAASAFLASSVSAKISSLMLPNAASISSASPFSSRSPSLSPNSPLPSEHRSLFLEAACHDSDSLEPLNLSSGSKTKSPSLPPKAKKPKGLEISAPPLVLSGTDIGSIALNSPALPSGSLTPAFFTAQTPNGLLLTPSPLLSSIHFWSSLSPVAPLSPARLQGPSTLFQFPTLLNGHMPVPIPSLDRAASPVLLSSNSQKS
How it was run: as §1

[10] = target: T7, FEV (Homo sapiens, UniProt Q99581 1-238); details: protein: recombinant; tags: N-terminal GST; dsDNA, one strand shown
T7 sequence: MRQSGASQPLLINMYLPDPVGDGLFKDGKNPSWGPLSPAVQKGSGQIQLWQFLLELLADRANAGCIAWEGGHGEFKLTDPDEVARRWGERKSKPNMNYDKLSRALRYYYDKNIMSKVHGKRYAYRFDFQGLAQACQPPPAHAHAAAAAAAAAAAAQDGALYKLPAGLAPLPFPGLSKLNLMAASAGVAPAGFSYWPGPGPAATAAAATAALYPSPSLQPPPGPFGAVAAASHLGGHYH
How it was run: as §1

[11] = target: ETV5 (Homo sapiens, UniProt P41161 1-510); details: protein: recombinant; tags: N-terminal GST; dsDNA, one strand shown
How it was run: as §1

[12] = target: HSF1 (Homo sapiens, UniProt Q00613 1-529); details: protein: recombinant; tags: N-terminal GST; chain copies: 3; dsDNA, one strand shown
How it was run: as §1

[13] = target: T8, SPIC (Homo sapiens, UniProt Q8N5J4 1-248); details: protein: recombinant; tags: N-terminal GST; dsDNA, one strand shown
T8 sequence: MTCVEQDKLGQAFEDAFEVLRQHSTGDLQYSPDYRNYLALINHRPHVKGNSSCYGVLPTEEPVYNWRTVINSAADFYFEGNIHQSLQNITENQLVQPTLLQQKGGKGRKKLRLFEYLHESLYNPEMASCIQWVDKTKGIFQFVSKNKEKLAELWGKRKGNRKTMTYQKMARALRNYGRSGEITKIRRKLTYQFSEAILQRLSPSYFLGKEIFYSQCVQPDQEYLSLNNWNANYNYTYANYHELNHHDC
How it was run: as §1

[14] = target: ELF4 (Homo sapiens, UniProt Q99607 1-663); details: protein: recombinant; tags: N-terminal GST; dsDNA, one strand shown
How it was run: as §1

[15] = target: T9, ELK4 (Homo sapiens, UniProt P28324-2 1-405); details: protein: recombinant; tags: N-terminal GST; dsDNA, one strand shown
T9 sequence: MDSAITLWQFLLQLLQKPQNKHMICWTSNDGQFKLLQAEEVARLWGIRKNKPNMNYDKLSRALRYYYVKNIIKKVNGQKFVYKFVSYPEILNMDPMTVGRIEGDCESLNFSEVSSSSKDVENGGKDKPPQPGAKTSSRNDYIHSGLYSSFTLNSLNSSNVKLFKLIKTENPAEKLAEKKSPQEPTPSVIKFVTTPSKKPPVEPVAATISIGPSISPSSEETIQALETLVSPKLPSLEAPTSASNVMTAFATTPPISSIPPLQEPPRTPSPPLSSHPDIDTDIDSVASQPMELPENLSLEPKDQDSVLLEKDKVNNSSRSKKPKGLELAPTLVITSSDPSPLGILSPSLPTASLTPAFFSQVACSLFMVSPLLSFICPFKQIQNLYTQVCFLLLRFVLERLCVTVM
How it was run: as §1

[16] = target: T10, ETV2 (Homo sapiens, UniProt O00321 1-342); details: protein: recombinant; tags: N-terminal GST; dsDNA, one strand shown
T10 sequence: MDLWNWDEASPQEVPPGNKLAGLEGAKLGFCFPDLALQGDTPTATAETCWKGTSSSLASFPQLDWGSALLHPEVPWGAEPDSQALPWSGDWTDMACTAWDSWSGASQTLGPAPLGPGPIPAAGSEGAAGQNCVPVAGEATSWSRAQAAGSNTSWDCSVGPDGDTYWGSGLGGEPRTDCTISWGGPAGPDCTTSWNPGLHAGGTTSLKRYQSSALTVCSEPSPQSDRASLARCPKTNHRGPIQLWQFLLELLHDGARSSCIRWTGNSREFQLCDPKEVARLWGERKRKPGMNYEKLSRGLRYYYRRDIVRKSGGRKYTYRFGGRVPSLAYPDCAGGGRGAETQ
How it was run: as §1

[17] = target: T11, ELF3 (Homo sapiens, UniProt P78545 1-371); details: protein: recombinant; tags: N-terminal GST; dsDNA, one strand shown
T11 sequence: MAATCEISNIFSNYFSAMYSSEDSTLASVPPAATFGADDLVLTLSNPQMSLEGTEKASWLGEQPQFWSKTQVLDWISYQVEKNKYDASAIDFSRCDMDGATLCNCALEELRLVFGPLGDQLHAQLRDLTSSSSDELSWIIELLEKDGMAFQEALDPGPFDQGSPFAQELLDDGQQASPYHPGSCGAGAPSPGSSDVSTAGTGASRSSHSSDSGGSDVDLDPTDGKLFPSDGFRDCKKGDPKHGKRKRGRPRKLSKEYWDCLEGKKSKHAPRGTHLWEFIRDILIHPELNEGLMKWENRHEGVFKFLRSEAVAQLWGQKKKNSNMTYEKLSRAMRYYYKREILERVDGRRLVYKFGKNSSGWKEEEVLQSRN
How it was run: as §1

[18] = target: CRX (Homo sapiens, UniProt O43186 1-299); details: protein: recombinant; tags: N-terminal GST; dsDNA, one strand shown
How it was run: as §1

[19] = target: ETV1 (Homo sapiens, UniProt P50549 1-477); details: protein: recombinant; tags: N-terminal GST; dsDNA, one strand shown
How it was run: as §1

Chain of HSF1 (Q00613 whole entry): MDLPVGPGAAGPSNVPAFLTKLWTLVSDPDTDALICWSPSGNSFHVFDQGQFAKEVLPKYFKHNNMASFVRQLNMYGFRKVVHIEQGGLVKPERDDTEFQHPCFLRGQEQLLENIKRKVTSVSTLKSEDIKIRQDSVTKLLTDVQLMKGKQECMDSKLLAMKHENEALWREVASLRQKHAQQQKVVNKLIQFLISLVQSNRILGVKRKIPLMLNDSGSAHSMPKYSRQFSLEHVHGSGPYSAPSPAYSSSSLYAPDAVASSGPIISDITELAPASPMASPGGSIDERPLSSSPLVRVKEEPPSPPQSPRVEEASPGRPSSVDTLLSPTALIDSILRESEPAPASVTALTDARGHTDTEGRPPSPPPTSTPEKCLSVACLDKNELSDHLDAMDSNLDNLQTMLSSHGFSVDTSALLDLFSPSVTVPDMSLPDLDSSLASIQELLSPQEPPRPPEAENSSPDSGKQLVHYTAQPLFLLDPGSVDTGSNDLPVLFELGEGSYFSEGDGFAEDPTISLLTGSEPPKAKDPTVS
Chain of ETV5 (P41161 whole entry): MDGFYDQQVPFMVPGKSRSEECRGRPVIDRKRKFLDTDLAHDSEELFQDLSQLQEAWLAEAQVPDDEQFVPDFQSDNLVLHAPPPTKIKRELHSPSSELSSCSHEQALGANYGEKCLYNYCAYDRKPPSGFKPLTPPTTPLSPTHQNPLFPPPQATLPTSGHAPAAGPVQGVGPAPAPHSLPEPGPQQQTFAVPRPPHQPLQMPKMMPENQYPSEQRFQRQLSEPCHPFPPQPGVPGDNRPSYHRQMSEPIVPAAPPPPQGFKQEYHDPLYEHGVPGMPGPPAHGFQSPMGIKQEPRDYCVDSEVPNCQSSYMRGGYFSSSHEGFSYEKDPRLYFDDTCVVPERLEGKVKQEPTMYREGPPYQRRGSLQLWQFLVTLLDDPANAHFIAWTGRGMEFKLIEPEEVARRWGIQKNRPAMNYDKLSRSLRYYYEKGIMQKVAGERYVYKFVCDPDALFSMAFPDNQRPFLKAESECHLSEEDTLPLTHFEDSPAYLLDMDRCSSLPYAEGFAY
Chain of ETV1 (P50549 whole entry): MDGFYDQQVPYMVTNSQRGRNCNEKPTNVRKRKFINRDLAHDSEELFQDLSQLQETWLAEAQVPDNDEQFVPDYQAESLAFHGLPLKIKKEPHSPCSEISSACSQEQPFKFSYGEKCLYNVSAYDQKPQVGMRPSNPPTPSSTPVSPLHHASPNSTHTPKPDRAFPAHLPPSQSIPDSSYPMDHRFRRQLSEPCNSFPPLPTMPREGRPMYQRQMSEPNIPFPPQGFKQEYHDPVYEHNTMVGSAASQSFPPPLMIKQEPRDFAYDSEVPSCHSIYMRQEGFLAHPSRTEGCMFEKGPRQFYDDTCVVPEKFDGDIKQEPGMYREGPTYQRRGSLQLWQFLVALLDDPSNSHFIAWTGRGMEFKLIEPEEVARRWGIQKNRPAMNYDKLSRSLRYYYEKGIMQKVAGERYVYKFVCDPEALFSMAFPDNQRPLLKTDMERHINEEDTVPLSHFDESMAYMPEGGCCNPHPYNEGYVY
Chain of ELF4 (Q99607 whole entry): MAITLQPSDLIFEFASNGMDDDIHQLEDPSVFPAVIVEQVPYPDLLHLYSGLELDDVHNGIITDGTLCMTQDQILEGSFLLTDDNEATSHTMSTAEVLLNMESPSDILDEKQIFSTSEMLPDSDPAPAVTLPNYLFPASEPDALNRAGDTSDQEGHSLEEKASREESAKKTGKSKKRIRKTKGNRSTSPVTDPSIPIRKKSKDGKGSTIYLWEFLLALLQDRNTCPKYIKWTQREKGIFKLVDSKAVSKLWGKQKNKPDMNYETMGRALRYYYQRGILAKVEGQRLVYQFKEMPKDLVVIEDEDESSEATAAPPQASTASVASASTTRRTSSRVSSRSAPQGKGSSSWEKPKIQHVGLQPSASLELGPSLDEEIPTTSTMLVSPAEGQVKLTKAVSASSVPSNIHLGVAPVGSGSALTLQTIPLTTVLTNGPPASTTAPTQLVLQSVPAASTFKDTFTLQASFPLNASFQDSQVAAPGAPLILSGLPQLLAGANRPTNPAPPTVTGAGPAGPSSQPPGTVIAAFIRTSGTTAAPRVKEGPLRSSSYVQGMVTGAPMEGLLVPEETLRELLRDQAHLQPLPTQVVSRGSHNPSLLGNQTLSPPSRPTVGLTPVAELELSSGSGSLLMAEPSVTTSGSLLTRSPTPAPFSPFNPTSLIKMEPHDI
Chain of SPIB (Q01892 whole entry): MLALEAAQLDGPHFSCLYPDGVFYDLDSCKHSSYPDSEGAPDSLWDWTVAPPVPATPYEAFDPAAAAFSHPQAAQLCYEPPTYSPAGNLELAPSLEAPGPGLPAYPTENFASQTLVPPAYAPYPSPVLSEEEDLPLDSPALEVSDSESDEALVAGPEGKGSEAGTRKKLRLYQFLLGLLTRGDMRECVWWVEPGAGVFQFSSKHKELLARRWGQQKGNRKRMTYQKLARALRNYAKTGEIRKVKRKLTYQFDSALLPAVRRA
Chain of ELF1 (P32519 whole entry): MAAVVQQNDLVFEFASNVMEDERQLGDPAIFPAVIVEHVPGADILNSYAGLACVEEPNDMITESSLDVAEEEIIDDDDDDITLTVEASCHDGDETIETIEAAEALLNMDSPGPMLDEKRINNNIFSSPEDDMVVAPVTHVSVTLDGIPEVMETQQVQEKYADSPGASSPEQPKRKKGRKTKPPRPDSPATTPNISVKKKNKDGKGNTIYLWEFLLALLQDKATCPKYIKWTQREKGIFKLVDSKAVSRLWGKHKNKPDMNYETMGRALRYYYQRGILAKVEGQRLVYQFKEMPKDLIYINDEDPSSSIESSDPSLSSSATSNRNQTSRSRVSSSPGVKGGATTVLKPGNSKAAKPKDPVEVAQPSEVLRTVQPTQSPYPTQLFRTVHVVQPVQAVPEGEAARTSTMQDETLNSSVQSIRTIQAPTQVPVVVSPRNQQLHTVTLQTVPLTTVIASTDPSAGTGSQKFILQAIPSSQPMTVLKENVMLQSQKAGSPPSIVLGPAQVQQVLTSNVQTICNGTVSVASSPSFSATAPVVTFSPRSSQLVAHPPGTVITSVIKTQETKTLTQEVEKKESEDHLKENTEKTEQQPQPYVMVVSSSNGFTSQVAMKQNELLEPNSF
Chain of CRX (O43186 whole entry): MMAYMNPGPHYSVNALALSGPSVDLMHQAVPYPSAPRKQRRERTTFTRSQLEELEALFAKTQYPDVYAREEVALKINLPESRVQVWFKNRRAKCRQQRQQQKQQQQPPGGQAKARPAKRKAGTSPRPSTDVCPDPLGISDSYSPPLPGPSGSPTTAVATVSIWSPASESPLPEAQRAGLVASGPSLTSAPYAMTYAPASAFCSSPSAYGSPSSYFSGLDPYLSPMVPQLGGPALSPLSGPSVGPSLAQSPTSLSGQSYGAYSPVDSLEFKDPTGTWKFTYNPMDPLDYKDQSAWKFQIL

In the case of TACCAA, the binding signal [1] was 1.14 fold enrichment (6-mer frequency, TF over GST control), the binding signal [2] was 1.17 fold enrichment (6-mer frequency, TF over GST control) and the binding signal [3] was 1.11 fold enrichment (6-mer frequency, TF over GST control). The binding signal [4] was 1.18 fold enrichment (6-mer frequency, TF over GST control), the binding signal [5] was 1.21 fold enrichment (6-mer frequency, TF over GST control) and the binding signal [6] was 1.13 fold enrichment (6-mer frequency, TF over GST control). For the same sequence, the binding signal [7] was 1.16 fold enrichment (6-mer frequency, TF over GST control), the binding signal [8] was 1.13 fold enrichment (6-mer frequency, TF over GST control) and the binding signal [9] was 1.05 fold enrichment (6-mer frequency, TF over GST control). The binding signal [10] was 1.14 fold enrichment (6-mer frequency, TF over GST control), the binding signal [11] was 1.13 fold enrichment (6-mer frequency, TF over GST control) and the binding signal [12] was 1.14 fold enrichment (6-mer frequency, TF over GST control). For the same sequence, the binding signal [13] was 1.01 fold enrichment (6-mer frequency, TF over GST control), the binding signal [14] was 1.2 fold enrichment (6-mer frequency, TF over GST control) and the binding signal [15] was 1.23 fold enrichment (6-mer frequency, TF over GST control). The binding signal [16] was 1.09 fold enrichment (6-mer frequency, TF over GST control), the binding signal [17] was 1.05 fold enrichment (6-mer frequency, TF over GST control) and the binding signal [18] was 1.25 fold enrichment (6-mer frequency, TF over GST control). For the same sequence, the binding signal [19] was 1.11 fold enrichment (6-mer frequency, TF over GST control).
